Screening results (PubChem BioAssay)
A selection: hits, their analogues and other compounds. The true share with any hit is near 3.4%.
SMARCA2 activ = SMARCA2 (BRM) function activators, primary screen, cell-based, luminescence, high throughput | MG213 cells, MMTV-luciferase reporter, dexamethasone, overnight | activation, % at 9.1 µM | 370,000 tested, 1% active | AID 652017, 2013; in the data active means activation above about 7.8%;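 further: 0% = vehicle wells and 100% = reference activator wells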
AI-2 QS modul = Vibrio harveyi AI-2 quorum sensing modulators, primary screen, JMH597 strain, luminescence/OD600 ratio | Vibrio harveyi JMH597 AI-2 luminescence/OD600 ratio, 9 h; hits give low values; strain lacks LuxN and CqsS sensors; 0 = neutral-control median | activity change, % at 7.5 µM | 300,000 tested, 0.4% active | AID 2094, 2009; in the data active means activity change below about -75%, passing the limit was not always enough;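 further: luminescence divided by OD600 gain over 9 h not by final OD600 alone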
PG9 binder = binders of HIV-1 gp120 antibody PG9, primary screen, biochemical, TR-FRET; HIV-1 gp120 / PG9 antibody interaction; TR-FRET gp120-PG9 antibody binding; inhibition, % at 6.7 µM; 360,000 tested, 0.43% active; AID 624416, 2012; in the data active means inhibition above about 8.5%
GAA850 FXN act = FXN promoter activators, primary screen, cell-based, luciferase luminescence, HEK293 lucGAA850. HEK293 lucGAA850 FXN promoter luciferase reporter, 24 h; percent of 10 µM SAHA response. AID 540364, 2011. 360,000 tested, 0.56% active. activation, % at 6 µM;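 active means activation above the average of all compounds screened plus 3 SD, cutoff fixed separately per campaign, cut at about 7.5% in these data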;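 further: 0% = DMSO wells and 100% = 10 µM SAHA wells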
HSP90 refold inh = HSP90 inhibitors, primary screen, cell lysate, luminescence. Heat shock protein HSP 90 (rabbit reticulocyte lysate; luciferase refolding). Rabbit reticulocyte lysate, luciferase refolding luminescence, 3 h. inhibition, % at 5.6 µM. 290,000 tested, 0.91% active. AID 1789, 2009;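 active means inhibition above the screen-wide mean plus 3 SD, computed separately per campaign, cut at about 16% in these data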;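 further: 0% = DMSO wells and 100% = 60 µM geldanamycin wells; inhibitors lower the luminescence because luciferase stays unfolded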
HSF1 inh = HSF1 inhibitors in luciferase reporter cells, primary screen, cell-based, NIH3T3, luminescence. NIH3T3-HGL HSE-luciferase, MG132-induced, luminescence 8 h; hits give low values. activity change, negative = inhibition, % at 7.5 µM (by protocol). 300,000 tested, 0.77% active. AID 2098, 2009;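 active means more than half of replicate wells show activity change below -50%, luminescence cut by over half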;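 further: luciferase reports HSF-1 transcriptional activity via heat shock element; 0% = median of DMSO wells and -100% = zero luminescence signal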
HSP90 confirm = HSP90 inhibitors, confirmation, cell lysate, luminescence; rabbit reticulocyte lysate, luciferase refolding luminescence, 3 h; 2,300 tested, 64% active; shares compounds with HSP90 refold inh; inhibition, % at 5.9 µM; AID 1846, 2009; in the data active means inhibition above about 18%;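 further: 0% = vehicle wells and 100% = reference inhibitor wells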
luciferase ctr = firefly luciferase inhibitors, HSP90 counter-screen, confirmation, artefact control for HSP90 inhibitor project, biochemical, luminescence, triplicate; inhibition, % at 5.9 µM; purified native firefly luciferase; shares compounds with HSP90 refold inh; 2,300 tested, 48% active; AID 1847, 2009;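 active means inhibition above the mean inhibition of all tested sample wells plus 3 SD, cut at about 10% in these data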;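 further: 0% = DMSO with luciferase and 100% = wells lacking luciferase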
Target sequence (P08659 whole entry, looked up): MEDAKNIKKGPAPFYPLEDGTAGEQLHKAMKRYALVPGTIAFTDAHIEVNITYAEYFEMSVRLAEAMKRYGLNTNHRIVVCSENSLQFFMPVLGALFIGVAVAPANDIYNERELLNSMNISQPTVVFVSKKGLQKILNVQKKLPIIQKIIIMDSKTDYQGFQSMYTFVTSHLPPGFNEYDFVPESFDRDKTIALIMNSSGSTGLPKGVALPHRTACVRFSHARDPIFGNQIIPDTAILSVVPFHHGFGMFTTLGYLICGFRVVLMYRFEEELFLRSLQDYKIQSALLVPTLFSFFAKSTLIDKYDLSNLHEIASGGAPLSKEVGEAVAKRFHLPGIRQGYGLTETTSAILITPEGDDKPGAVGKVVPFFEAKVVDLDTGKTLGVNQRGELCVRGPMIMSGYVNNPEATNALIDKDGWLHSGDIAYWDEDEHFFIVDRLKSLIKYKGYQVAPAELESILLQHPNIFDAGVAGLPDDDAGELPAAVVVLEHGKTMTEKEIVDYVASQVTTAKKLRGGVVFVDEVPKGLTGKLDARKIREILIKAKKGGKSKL
Starred values were filed as active, the others as inactive; . = no result given.

SMILES	SMARCA2 activ	AI-2 QS modul	PG9 binder	GAA850 FXN act	HSP90 refold inh	HSF1 inh	HSP90 confirm	luciferase ctr
CC(=O)Nc1ccc(OS(=O)(=O)c2ccc([N+](=O)[O-])cc2)cc1	-1	21	1	-1	55*	12	76*	-5
COC(=O)c1sc(NC(=O)CSc2nnnn2-c2cccc(OC)c2)nc1C	0	22	4	-1	20*	-2	1	-7
Nc1[nH]c(C(=O)c2ccc(Cl)cc2)c(-c2ccc(Br)cc2)c1C(=O)c1c[nH]c2ccc(F)cc12	-7	.	1	.	.	.	.	.
O=C(NC1=NCCS1)c1sc2cc(F)ccc2c1Cl	6	31	-5	6	-1	-5	.	.
COc1cc(C2/C(=C(\O)c3ccc4c(c3)OCCO4)C(=O)C(=O)N2Cc2ccccc2)ccc1O (stereo not drawn)	2	26	-1	0	1	-5	.	.
O=S(=O)(Nc1cc(Sc2ncn[nH]2)c(O)c2ccccc12)c1ccccc1	-12	.	-4	-15	93*	.	7	9.4*
COc1ccc(-c2ccc(=O)n(Cc3ccccc3)n2)cc1	-2	-1	-1	4	14	8	.	.
Cc1nc(N2CCC(C)CC2)c2c(C)c(C(=O)Nc3cccc(C(F)(F)F)c3)sc2n1	1	15	0	1	1	20	.	.
Cc1nn(CCC(=O)NNC(=O)NCc2ccccc2)c(C)c1[N+](=O)[O-]	-4	.	.	.	.	.	.	.
COC(=O)[C@]12C[C@H](CC(=O)N3CCCC3)C(=O)N(Cc3ccco3)C1=C[C@H](C(C)(C)C)O[C@@H]2C	0	.	.	.	.	.	.	.
COc1ccc(-c2sc3ccccc3c2-c2ccc(OC)cc2F)cc1	2	.	2	.	.	.	.	.
CN(C)c1ccc(N=Cc2cccn2C)cc1	-1	20	-76	-6	22*	-25	10	-12
C#CCn1cc(/C=C2\NC(=O)NC2=O)c2ccccc21	6	30	-8	0	67*	-1	53*	-9
CC1=NN(c2ccccc2)C(=O)C1=Cc1ccccc1	-4	.	-1	-2	.	.	.	.
CN(C)C(=O)N1CCN(C(=O)[C@H]2O[C@@H](n3ccc(N)nc3=O)[C@H](O)[C@@H]2O)CC1	2	.	-2	.	.	.	.	.
CC(C)C[C@H](N)c1nnc(SCC(=O)Nc2ccc(Br)cc2)o1	-1	2	1	1	-4	0	.	.
Cc1oc(-c2ccc(Cl)cc2)cc1C(=O)O	4	23	-1	2	20*	15	18*	4
C=CCn1c(Cc2cccs2)nnc1SCC(=O)Nc1cccc2ccccc12	-4	.	.	.	.	.	.	.
CC(C)(C)c1ccc(C(=O)Nc2cnccn2)cc1	2	44	2	0	18*	3	50*	37*
Cc1[nH]n(-c2ccccc2)c(=O)c1C(c1ccccc1[N+](=O)[O-])C(C#N)C#N (stereo not drawn)	0	9	-2	-1	28*	2	2	-4
CC1CCC/C(=C\Nc2ccc(C(=O)O)cc2)C1=O (stereo not drawn)	6	14	-4	4	37*	-9	61*	22*
Fc1ccccc1OCCSc1nnnn1-c1ccccc1	4	-2	1	-1	25*	33	29*	6
Cc1cc2c(nc1C)CCCN2S(=O)(=O)c1c(C)noc1C	-2	.	0	.	.	.	.	.
COc1cc(NC(=O)C2CCCN(S(=O)(=O)c3ccc(C)c(C)c3)C2)cc(OC)c1 (stereo not drawn)	-1	.	.	.	.	.	.	.
COCCn1c(C)cc(C2=NNC(=Nc3ccccc3)SC2)c1C	-2	1	0	-10	51*	-40	39*	33*
